# Experimental data reported in ChEMBL document CHEMBL4513216, “Probing the Open Global Health Chemical Diversity Library for Multistage-Active Starting Points for Next-Generation Antimalarials” (ACS Infect Dis, 2020).
# Out of some 65,000 compounds screened, about 2,100 (3.2%) showed an effect of 50% or more. The median lay at about -52%. The list comes from a sample in which strong results are over-represented; it also holds similar structures and randomly drawn compounds.
# Test system: Plasmodium falciparum
# Assay: Screen against P. falciparum Asexual Blood Stage (ABS), at 5uM
# Format: functional, Dd2
# Conditions: tested at 5 uM
row,Compound,INHIBITION [%]
1,Cc1ccc(-c2cn3c(n2)CO[C@@H](CNCc2nccn2C)C3)cc1,87.4
2,c1cncc(OC[C@]23COC[C@H]2CN(C2CCC2)C3)c1,-4.29
3,CC(C)[C@H](CO)Nc1nccc(-c2c[nH]nc2-c2ccncc2)n1,83.9
4,COCC(=O)NC(C)Cc1cccc(OC)c1 (centres undefined),-118
5,Cc1ccc(CN2CC[C@@H]3[C@@H]2CCN3C(=O)Cc2cccs2)o1,-34.3
6,CCC(C)Oc1ccc(CNCCc2c[nH]cn2)cc1Cl (centres undefined),91.9
7,CC(C)NC(=O)[C@H]1CN(Cc2ccccc2)C[C@@H]1C(=O)c1ccccc1,-90.6
8,Cc1noc(C)c1CN1CCO[C@H]2CN(C3CCOCC3)C[C@H]21,3.95
9,CN1CCOCC2(CCCN(C(=O)Cc3ccncc3)C2)C1 (centres undefined),-195
10,Fc1cccnc1N1CCC2(CNCCC2(F)F)C1 (centres undefined),47.8
11,Cc1ccccc1CNCc1cc(Cl)ccc1O,75.4
12,c1ccc(COC[C@H]2CCC[C@@]23CNCCO3)nc1,44.1
13,c1ccc(CN2CC[C@H]3CO[C@H](CNc4ncccn4)[C@H]3C2)nc1,-30.4
14,COc1ncccc1CN1CCC2[C@H]1CCN2CCN(C)C (some centres undefined),53.9
15,CCn1cc(CN2CCCC(COc3ccc(F)cc3)C2)cn1 (centres undefined),75.5
16,COc1ncccc1CN1C[C@@H]2COC[C@]2(CNS(C)(=O)=O)C1,-44.2
17,CC[C@H]1CN2CC[C@H]1C[C@@H]2CNC(=O)Nc1ccccc1,-65.9
18,c1cc(NC2CC3(CCN(Cc4cc[nH]n4)C3)C2)ncn1 (centres undefined),-152
19,O=C(c1ccco1)N1CCN2C[C@H](Oc3cncnc3)C[C@H]2C1,-20.6
20,Cn1ccc2c(C(=O)NC3CN4CCC3CC4)cccc21 (centres undefined),3.44
21,CN1CCN(S(=O)(=O)c2ccc(Cl)c(Cl)c2)c2cnccc21,89.6
22,O=C(c1ccnnc1)N1C[C@@H]2OCCN(CCN3CCCC3)[C@@H]2C1,-53.7
23,CC(=O)N1CCOCC2(CCCNC2)C1 (centres undefined),-96.3
24,CN(C)CCN1CCN(CC2CC2)c2ncccc2C1,10.4
25,CCN1CCN(c2ccc(F)cc2C(C)NCc2cscn2)CC1 (centres undefined),81.1

row,Compound,INHIBITION [%]
1,CC(C)c1nccc([C@@H]2C[C@@H]3CCN(Cc4ccco4)C[C@H]3O2)n1,-12.5
2,CCC1CCCCN1Cc1ncc(C(C)(C)C)o1 (centres undefined),71.2
3,c1cc2c(cc1C1(CNC3=NCCN3)CCCC1)OCCO2,81.1
4,O=S1(=O)C[C@@H]2[C@H](C1)N(Cc1ncc[nH]1)CCN2Cc1cccnc1,-89.75
5,c1cncc(-c2noc(CN3CCc4cncnc4C3)n2)c1,72.9
6,CS(=O)(=O)NC[C@H]1OC[C@@H]2CN(Cc3cccnc3)CC[C@@H]21,-58.6
7,Oc1ccc(Cl)cc1CNCc1cccc(C(F)(F)F)c1,89
8,CCOc1ccc(C2SCC(=O)Nc3c2c(=O)[nH]n3C(CC)CC)cc1 (centres undefined),-144
9,CNc1cc(C)nc(NC2CCCN(C3Cc4ccccc4C3)C2)n1 (centres undefined),92.8
10,c1cnc(N2CC3(CCN(Cc4cccnc4)C3)C2)nc1,-85.5
11,OCCN1CCC(F)(F)C2(CCN(c3cccnc3)C2)C1 (centres undefined),-46.2
12,CCC1=N[C@@]2(CC[C@@H]3CN(CC)C[C@@H]32)C(=O)N1C,-47.6
13,Cn1cc(N2C[C@@H]3CN(Cc4ccccn4)C[C@@H]3C2=O)cn1,-120
14,CC(Cn1cccn1)NCC(=O)NC1CCOCC1 (centres undefined),-32.4
15,Cc1ccc([C@]2(O)CC[C@H]3CN(Cc4cccnc4)C[C@H]32)nc1,-61.7
16,CN1CCCC2(CCN(C(=O)c3ccncc3)C2)C1 (centres undefined),-62
17,Cc1nc(COC[C@H]2CC[C@H]3NCC[C@H]3O2)cs1,-29.9
18,CCOCC(O)CN1CCN(C(=O)Cc2ccccc2C)CC1 (centres undefined),-143
19,c1coc(CN2CC[C@@H]3O[C@@H](COCc4ccncc4)CC[C@@H]32)c1,-70.4
20,CN(C)CCNC(=O)C1Cc2nc(-c3ccccc3)sc2N1CC1CC1 (centres undefined),89.7
21,Cc1cccc(CC(=O)N2CCCC(N(C)CCCN(C)C)C2)c1 (centres undefined),-40.55
22,Fc1ccc(CNC2CCN(CCc3ccncc3)CC2)cc1F,89.8
23,Cc1oncc1C(=O)N[C@@H]1CN(C2CCC2)C[C@@H]2CCCO[C@@H]21,-114
24,CC(C)OCCNC1(c2ccc(F)cc2)CCOCC1,34.8
25,CSc1ccc(C2SCC(=O)Nc3c2c(=O)[nH]n3C2CCOCC2)cc1 (centres undefined),-122

row,Compound,INHIBITION [%]
1,Cc1ccc(CN(CCCn2ccnc2)Cc2c(F)cccc2F)s1,81.5
2,NC1(c2nc(C(F)(F)F)cc(=O)[nH]2)CCCC1,-131
3,Cc1c(C(C)NC2CCN(C(C)C)CC2)cnn1-c1ccc(F)cc1F (centres undefined),79.9
4,Cc1nc(CN2C[C@@H]3CN(C(=O)c4ccncc4)C[C@@H]3C2)cs1,-67.5
5,COc1cc(C2SCC(=O)Nc3[nH]ncc32)c(OC)c2c1OCO2 (centres undefined),-118
6,Clc1cccc(CNC2CCN(CCc3ccncc3)CC2)c1,92.3
7,O=C1CSC(c2cccnc2)c2c(n(C3CCOCC3)[nH]c2=O)N1 (centres undefined),-140
8,O=C1CCC2(CCN(Cc3ccc(F)cc3)CC2)N1CCN1CCCC1,84.6
9,Cc1nc(CO[C@H]2CN(Cc3ccccn3)[C@@H]3CCCO[C@H]23)cs1,-44.2
10,COCc1cncc2c1CCN(Cc1cccs1)C2,-1.55
11,O=C(C1CCCCC1)N1C[C@@H]2CCNC[C@@H]21,9.5
12,CCN(CC)CCN1CCO[C@H]2[C@@H](OCc3ccncc3)CC[C@@H]21,-18.1
13,Cc1cccc(OCC2CCCN(C(=O)CN(C)C3CCNCC3)C2)c1 (centres undefined),73.8
14,O=C(N[C@H]1CN(Cc2cccs2)[C@@H]2CCCO[C@H]12)c1cccnc1,-57.9
15,c1cc(-c2n[nH]cc2-c2ccnc(N3CCCCCC3)n2)ccn1,78
16,CC1C(=O)Nc2cccnc2N1S(=O)(=O)c1ccc(C#N)c(Cl)c1 (centres undefined),-88.9
17,CN(C)CCN(C(=O)Cc1ccc2c(c1)OCCO2)C1CCN(C)CC1,-48.3
18,O=C(O)[C@H]1CN(Cc2ccccc2)C[C@@H]1C(=O)c1ccccc1,-40.5
19,Oc1cccc(CN2C[C@@H]3CC[C@H]2CN(Cc2cccnc2)C3)c1,-14.5
20,CCCC1CCCN(Cc2csc(-c3ncccn3)n2)CC1 (centres undefined),74.9
21,O[C@@]1(c2ccccn2)CC[C@H]2CN(Cc3ccccn3)C[C@H]21,-89.9
22,O=C(Cc1ccsc1)N1C[C@@H]2OCCN(CC3CCCO3)[C@@H]2C1 (some centres undefined),-85.3
23,CC(C)=CCN1C[C@@H]2CC[C@H]1CN(Cc1cc(=O)[nH]c(=O)[nH]1)C2,4.88
24,Cc1ccc(-c2nc(CNC(C)CCO)[nH]c2-c2ccccn2)cc1 (centres undefined),86
25,Cc1nc2c(c(NCc3ccc(-c4ccccn4)s3)n1)CCNCC2,73.6

row,Compound,INHIBITION [%]
1,CCN1CCCC12CCN(Cc1cccnc1OC)CC2,-69.1
2,Cc1cc(CN2CC[C@H]3C[C@@H](c4nccs4)O[C@@H]3C2)no1,-79.5
3,Cc1nc(CN2CCCC2Cn2ccnc2C(C)C)nc2ccccc12 (centres undefined),77.3
4,CCn1cc(CN2CCCC(COc3ccccc3F)C2)cn1 (centres undefined),72.7
5,c1ccn2c(C3CCCN(c4ncnc5c4CCNC5)C3)nnc2c1 (centres undefined),76.2
6,CCOC(=O)[C@@H]1[C@@H](c2ccccc2)CN2CCN(C(=O)C3CC3)C[C@H]12,-91.7
7,COCCN1C[C@@H]2[C@@H](OC)CCN(S(=O)(=O)c3cccnc3)[C@@H]2C1,-22.8
8,CC(C)COc1ccc(C2SCC(=O)Nc3c2c(=O)[nH]n3C(C)C)cc1 (centres undefined),-35.2
9,CO[C@@H]1CC[C@H]2[C@H]1OCCN2Cc1ccccn1,-64.6
10,Cc1cc(CN2CC[C@H]3C(=O)N(c4ccsc4)CCO[C@H]3C2)no1,-34.2
11,O=C(Cc1csc(-c2ncccn2)n1)N1CCN2CCCCC2C1 (centres undefined),-23.4
12,O=C1C[C@@H]2CC[C@H](CN1)N2C1CCSCC1,-19.5
13,COc1cc(C2SCC(=O)Nc3n[nH]cc32)cc(OC)c1O (centres undefined),-36
14,CCN1CCN(c2ccc(F)cc2C(C)NCc2ccccn2)CC1 (centres undefined),85.6
15,CN(C)C(=O)CN1CCOCC2(C1)CN(c1ncccn1)CCO2 (centres undefined),-97
16,Cc1cccnc1[C@H](C)Nc1nc(-c2cccnc2)nc2c1CNC2,78
17,Cc1nc(-c2ccc(F)c(F)c2)cc(C2CCNCC2)n1,84.1
18,CC(C)c1cc(N2CCC3(CCN(C)C3)C2)ncn1 (centres undefined),-27.6
19,CO[C@H]1CCN(Cc2ccccn2)[C@@H]2CN(Cc3ccco3)C[C@H]12,67.7
20,CN(C)CCNC(=O)[C@H]1C[C@H]2CN(c3ncccn3)C[C@H]2N1C,-64.2
21,CCOc1c(Br)cc(C2c3c(n[nH]c3C)N=C3COC(=O)C32)cc1OC (centres undefined),81.1
22,CCN1CCc2c(cccc2NC(=O)N(C)C2CCSC2)C1 (centres undefined),-40.2
23,Cc1cccnc1CC(C)NC1CCSCC1 (centres undefined),23.6
24,CC(C)N(C)Cc1cncc2c1CCN(Cc1cccs1)C2,1.43
